Reference: PubChem BioAssay AID1159580 (chemical genetic matrix, 2015)
Hit rate of the full screen: of about 5,500 compounds, about 2,000 (36%) were called active. About 18% were inconclusive and are not listed. No stated cut-off is given here; in the data, active means normalized growth mostly below about 0.91 (no sharp cut-off); inconclusive means no clear call, values can overlap the other calls; inactive means mostly above about 0.92. The list shows a part of the results.

Test: chemical genetic growth profiling, strain panel (AID 1159580);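 further: tested at 20 µM; growth read once vehicle control cultures reached saturation at 30 °C; 1 = growth at the plate median or of vehicle wells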
Settings: growth OD

Measured: normalized growth

C=C[C@H]1CN2CC[C@H]1C[C@@H]2[C@H](O)c1ccnc2ccccc12
inactive: S. cerevisiae deletion strains, locus YKL009W, strain mrt4, stronger effect = lower value 0.976 | S. cerevisiae deletion strains, locus YKL068W, stronger effect = lower value 0.979 | S. cerevisiae deletion strains, locus YKL085W, strain MDH1 (second series), stronger effect = lower value 0.972 | S. cerevisiae deletion strains, locus YKL085W, strain MDH1, stronger effect = lower value 0.972 | S. cerevisiae deletion strains, locus YKL160W, strain elf1, stronger effect = lower value 0.991 | S. cerevisiae deletion strains, locus YKL190W, strain CNB1, stronger effect = lower value 0.99 | S. cerevisiae deletion strains, locus YKR001C, strain vps1, stronger effect = lower value 0.997 | S. cerevisiae deletion strains, locus YKR026C, strain gcn3, stronger effect = lower value 0.991 | S. cerevisiae deletion strains, locus YKR091W, strain srl3, stronger effect = lower value 0.979 | S. cerevisiae deletion strains, locus YLL001W, strain dnm1, stronger effect = lower value 0.989 | S. cerevisiae deletion strains, locus YLL026W, stronger effect = lower value 0.995 | S. cerevisiae deletion strains, locus YLL041C, strain sdh2, stronger effect = lower value 0.987 | S. cerevisiae deletion strains, locus YLR027C, strain aat2, stronger effect = lower value 0.992 | S. cerevisiae deletion strains, locus YLR039C, strain RIC1, stronger effect = lower value 0.98 | S. cerevisiae deletion strains, locus YLR058C, strain SHM2, stronger effect = lower value 0.992 | S. cerevisiae deletion strains, locus YLR102C, strain apc9, stronger effect = lower value 0.988 | S. cerevisiae deletion strains, locus YLR113W, strain HOG1, stronger effect = lower value 0.967 | S. cerevisiae deletion strains, locus YLR221C, strain rsa3, stronger effect = lower value 1.02 | S. cerevisiae deletion strains, locus YLR258W, strain gsy2, stronger effect = lower value 0.991 | S. cerevisiae deletion strains, locus YLR262C, strain YPT6 (second series), stronger effect = lower value 1.01 | S. cerevisiae deletion strains, locus YLR262C, strain YPT6, stronger effect = lower value 0.983 | S. cerevisiae deletion strains, locus YLR268W, strain sec22, stronger effect = lower value 0.937 | S. cerevisiae deletion strains, locus YLR320W, strain mms22, stronger effect = lower value 0.998 | S. cerevisiae deletion strains, locus YLR330W, strain CHS5, stronger effect = lower value 0.986 | S. cerevisiae deletion strains, locus YLR342W, strain FKS1 (second series), stronger effect = lower value 1.11 | S. cerevisiae deletion strains, locus YLR342W, strain FKS1, stronger effect = lower value 0.984 | S. cerevisiae deletion strains, locus YLR357W, strain rsc2, stronger effect = lower value 0.976 | S. cerevisiae deletion strains, locus YLR370C, strain arc18, stronger effect = lower value 0.994 | S. cerevisiae deletion strains, locus YLR371W, strain rom2, stronger effect = lower value 0.977 | S. cerevisiae deletion strains, locus YLR384C, strain iki3, stronger effect = lower value 0.995 | S. cerevisiae deletion strains, locus YLR418C, strain cdc73, stronger effect = lower value 0.982 | S. cerevisiae deletion strains, locus YML016C, strain PPZ1, stronger effect = lower value 0.999 | S. cerevisiae deletion strains, locus YML032C, strain rad52, stronger effect = lower value 0.968 | S. cerevisiae deletion strains, locus YML120C, strain ndi1, stronger effect = lower value 1.01 | S. cerevisiae deletion strains, locus YML124C, strain tub3, stronger effect = lower value 0.986 | S. cerevisiae deletion strains, locus YMR058W, strain fet3, stronger effect = lower value 0.982 | S. cerevisiae deletion strains, locus YMR078C, strain ctf18, stronger effect = lower value 0.983 | S. cerevisiae deletion strains, locus YMR125W, strain sto1, stronger effect = lower value 0.977 | S. cerevisiae deletion strains, locus YMR129W, stronger effect = lower value 0.988 | S. cerevisiae deletion strains, locus YMR205C, strain PFK2, stronger effect = lower value 0.988 | S. cerevisiae deletion strains, locus YMR223W, strain ubp8, stronger effect = lower value 1.01 | S. cerevisiae deletion strains, locus YMR231W, strain pep5, stronger effect = lower value 0.979 | S. cerevisiae deletion strains, locus YMR263W, strain SAP30, stronger effect = lower value 0.989 | S. cerevisiae deletion strains, locus YMR307W, strain GAS1, stronger effect = lower value 1.09 | S. cerevisiae deletion strains, locus YNL067W, strain RPL9B, stronger effect = lower value 0.977 | S. cerevisiae deletion strains, locus YNL071W, strain lat1, stronger effect = lower value 0.988 | S. cerevisiae deletion strains, locus YNL128W, strain TEP1, stronger effect = lower value 0.982 | S. cerevisiae deletion strains, locus YNL153C, strain GIM3, stronger effect = lower value 0.991 | S. cerevisiae deletion strains, locus YNL183C, strain NPR1, stronger effect = lower value 0.951 | S. cerevisiae deletion strains, locus YNL209W, strain ssb2, stronger effect = lower value 0.995 | S. cerevisiae deletion strains, locus YNL233W, strain BNI4, stronger effect = lower value 0.985 | S. cerevisiae deletion strains, locus YNL248C, strain rpa49, stronger effect = lower value 0.982 | S. cerevisiae deletion strains, locus YNL250W, strain rad50, stronger effect = lower value 0.986 | S. cerevisiae deletion strains, locus YNL271C, strain bni1, stronger effect = lower value 0.983 | S. cerevisiae deletion strains, locus YNL298W, strain CLA4, stronger effect = lower value 0.985 | S. cerevisiae deletion strains, locus YNL307C, strain MCK1, stronger effect = lower value 0.992 | S. cerevisiae deletion strains, locus YNL322C, strain KRE1 (second series), stronger effect = lower value 0.975 | S. cerevisiae deletion strains, locus YNL322C, strain KRE1, stronger effect = lower value 0.992 | S. cerevisiae deletion strains, locus YNR049C, strain mso1, stronger effect = lower value 0.986 | S. cerevisiae deletion strains, locus YNR052C, strain pop2, stronger effect = lower value 0.992 | S. cerevisiae deletion strains, locus YOL006C, strain TOP1, stronger effect = lower value 0.992 | S. cerevisiae deletion strains, locus YOL012C, strain htz1 1.51 | S. cerevisiae deletion strains, locus YOL147C, strain pex11, stronger effect = lower value 0.979 | S. cerevisiae deletion strains, locus YOR001W, strain rrp6, stronger effect = lower value 1.01 | S. cerevisiae deletion strains, locus YOR061W, strain CKA2, stronger effect = lower value 0.986 | S. cerevisiae deletion strains, locus YOR069W, strain VPS5, stronger effect = lower value 0.997 | S. cerevisiae deletion strains, locus YOR070C, strain gyp1, stronger effect = lower value 1 | S. cerevisiae deletion strains, locus YOR080W, strain dia2, stronger effect = lower value 0.985 | S. cerevisiae deletion strains, locus YOR083W, strain WHI5, stronger effect = lower value 0.991 | S. cerevisiae deletion strains, locus YOR106W, strain vam3, stronger effect = lower value 0.999 | S. cerevisiae deletion strains, locus YOR136W, strain idh2, stronger effect = lower value 1 | S. cerevisiae deletion strains, locus YOR144C, strain elg1, stronger effect = lower value 0.983 | S. cerevisiae deletion strains, locus YOR184W, strain ser1, stronger effect = lower value 0.982 | S. cerevisiae deletion strains, locus YOR231W, strain MKK1, stronger effect = lower value 0.983 | S. cerevisiae deletion strains, locus YOR265W, strain rbl2, stronger effect = lower value 1 | S. cerevisiae deletion strains, locus YOR270C, strain vph1, stronger effect = lower value 1 | S. cerevisiae deletion strains, locus YOR290C, strain snf2, stronger effect = lower value 0.982 | S. cerevisiae deletion strains, locus YOR316C, strain cot1, stronger effect = lower value 0.972 | S. cerevisiae deletion strains, locus YPL051W, strain arl3, stronger effect = lower value 0.994 | S. cerevisiae deletion strains, locus YPL055C, strain LGE1, stronger effect = lower value 0.997 | S. cerevisiae deletion strains, locus YPL078C, strain atp4, stronger effect = lower value 0.99 | S. cerevisiae deletion strains, locus YPL106C, strain sse1, stronger effect = lower value 0.967 | S. cerevisiae deletion strains, locus YPL240C, strain hsp82, stronger effect = lower value 0.999 | S. cerevisiae deletion strains, locus YPL241C, strain CIN2, stronger effect = lower value 0.989 | S. cerevisiae deletion strains, locus YPL256C, strain CLN2, stronger effect = lower value 0.978 | S. cerevisiae deletion strains, locus YPR119W, strain clb2, stronger effect = lower value 0.974 | S. cerevisiae deletion strains, locus YPR141C, strain kar3, stronger effect = lower value 0.981 | S. cerevisiae deletion strains, locus YPR163C, strain tif3, stronger effect = lower value 0.977 | S. cerevisiae deletion strains, locus YPR167C, strain met16, stronger effect = lower value 0.979 | S. cerevisiae deletion strains, strain wtn01, stronger effect = lower value 0.98 | S. cerevisiae strains, strain wild type, stronger effect = lower value 1
